Experiment in all cases: cell proliferation relative to vehicle (% of vehicle); higher = less growth inhibition
What all share (conditions): 72 h

Assay [1] deals with U2932 TK216-resistant clone 2. The essentials: (§1)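 Growth medium with 10% FBS at 37°C and 5% CO2 was used to culture U2932, an ABC-DLBCL line, in parental form and as two clones rendered resistant to an ETS-targeting agent by repeated exposure over almost a year. These cells received compounds from a 348-member targeted inhibitor library at 500 nM or 50 nM for 72 h, followed by 4 h of MTT, a 25% SDS stop and an absorbance read on a Cytation 3. The percentage of proliferating cells is reported relative to DMSO vehicle.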

In assay [2] the test system is U2932 TK216-resistant clone 3. The essentials:
as §1

The next assay deals with U2932 parental. The essentials: as §1

The values below come from the supplement of paper PMC13172266.

Turning to `FC(F)c1nc2ccccc2n1-c1nc(N2CCOCC2)nc(N2CCOCC2)n1`, the cell proliferation stood at 95.8 in assay [1] (50 nM); 42.5 in assay [1] (500 nM); 93.6 in assay [2] (50 nM); 46 in assay [2] (500 nM); 89.9 in the assay with U2932 parental (50 nM); 46.8 with U2932 parental (500 nM).

Consider `C[C@@H](Oc1cc(-c2cnn(C3CCNCC3)c2)cnc1N)c1c(Cl)ccc(F)c1Cl`, for which the cell proliferation was 97.6 in assay [1] (50 nM); 74.4 in assay [1] (500 nM); 86.4 in assay [2] (50 nM); 61.9 in assay [2] (500 nM); 89.9 in the assay with U2932 parental (50 nM); 56.5 with U2932 parental (500 nM).

Consider `Cn1cc(CNCC2CCN(c3ncc(C(=O)NO)cn3)CC2)c2ccccc21`, for which the cell proliferation worked out at 8.61 in assay [1] (50 nM); 5.78 in assay [1] (500 nM); 11.4 in assay [2] (50 nM); 10.2 in assay [2] (500 nM); 4.68 in the assay on U2932 parental (50 nM); 0.113 with U2932 parental (500 nM).

With `CC[C@@](C)(Nc1ccnc(-c2c[nH]c3ncccc23)n1)C(=O)NCC(F)(F)F` [Decernotinib (VX-509)], the cell proliferation in assay [1] (50 nM) came out at 103; in assay [1] (500 nM), 92.4; in assay [2] (50 nM), 97.4; in assay [2] (500 nM) it was 105; in the assay with U2932 parental (50 nM), 98.2; in the assay with U2932 parental (500 nM), 98.6.

`C[C@]12CC[C@@H]3c4ccc(O)cc4C[C@@H](CCCCCCCCC[S+]([O-])CCCC(F)(F)C(F)(F)F)[C@H]3[C@@H]1CC[C@@H]2O` (stereo partly drawn) [Fulvestrant]: the cell proliferation amounted to 98.2 in assay [1] (50 nM); 101 in assay [1] (500 nM); 103 in assay [2] (50 nM); 104 in assay [2] (500 nM); 98.8 in the assay on U2932 parental (50 nM); 93.9 with U2932 parental (500 nM).

As for `CCCCNc1ncc2c(-c3ccc(CN4CCN(C)CC4)cc3)cn([C@H]3CC[C@H](O)CC3)c2n1`, the cell proliferation in assay [1] (50 nM) worked out at 95.5; in assay [1] (500 nM), 71.1; in assay [2] (50 nM), 92; in assay [2] (500 nM), 65.6; with U2932 parental (50 nM), 91.3; with U2932 parental (500 nM) it was 62.7.

For `COc1cc(C(=O)N2CCC(N3CCN(C)CC3)CC2)ccc1Nc1ncc2c(n1)N(C)c1ccccc1C(=O)N2C`, the cell proliferation in assay [1] (50 nM) amounted to 104; in assay [1] (500 nM), 92.2; in assay [2] (50 nM) it was 100; in assay [2] (500 nM), 100; with U2932 parental (50 nM), 105; in the assay with U2932 parental (500 nM) it was 101.

Take `NC(=O)c1ccc(-c2nc(-c3ccccn3)c(-c3ccc4c(c3)OCO4)[nH]2)cc1`: the cell proliferation in assay [1] (50 nM) was determined as 115; in assay [1] (500 nM), 109; in assay [2] (50 nM), 100; in assay [2] (500 nM), 102; with U2932 parental (50 nM), 101; in the assay on U2932 parental (500 nM), 101.

`Cc1c(CN2CCN(C(=O)[C@H](C)O)CC2)sc2c(N3CCOCC3)nc(-c3cnc(N)nc3)nc12`: the cell proliferation in assay [1] (50 nM) was 79.4; in assay [1] (500 nM), 32; in assay [2] (50 nM) it was 82.1; in assay [2] (500 nM) it was 40.6; in the assay with U2932 parental (50 nM) it was 85; in the assay with U2932 parental (500 nM) it was 33.4.

Consider `CC(C)N(C[C@H]1O[C@@H](n2cnc3c(N)ncnc32)[C@H](O)[C@@H]1O)[C@H]1C[C@@H](CCc2nc3cc(C(C)(C)C)ccc3[nH]2)C1`, for which the cell proliferation in assay [1] (50 nM) was found to be 98.8; in assay [1] (500 nM), 91.9; in assay [2] (50 nM), 97.2; in assay [2] (500 nM), 91.6; in the assay on U2932 parental (50 nM) it was 101; with U2932 parental (500 nM), 95.4.

With `Cc1ccc2c(=O)c3cccc(CC(=O)O)c3oc2c1C` [DMXAA (Vadimezan)], the cell proliferation was 110 in assay [1] (50 nM); 99.3 in assay [1] (500 nM); 101 in assay [2] (50 nM); 95.3 in assay [2] (500 nM); 101 with U2932 parental (50 nM); 99.2 in the assay with U2932 parental (500 nM).

On to `Cn1cnc2c(F)c(Nc3ccc(Br)cc3Cl)c(C(=O)NOCCO)cc21` [Selumetinib (AZD6244)], for which the cell proliferation in assay [1] (50 nM) was 106; in assay [1] (500 nM) it was 95.8; in assay [2] (50 nM), 97; in assay [2] (500 nM) it was 90.1; with U2932 parental (50 nM), 99.3; in the assay on U2932 parental (500 nM) it was 101.

As for `CC(=O)O[C@H]1C(=O)[C@@]2(C)[C@H]([C@H](OC(=O)c3ccccc3)[C@]3(O)C[C@H](OC(=O)[C@H](O)[C@@H](NC(=O)c4ccccc4)c4ccccc4)C(C)=C1C3(C)C)[C@]1(OC(C)=O)CO[C@@H]1C[C@@H]2O` [Paclitaxel], the cell proliferation in assay [1] (50 nM) amounted to 11.2; in assay [1] (500 nM) it was 14.3; in assay [2] (50 nM), 6.88; in assay [2] (500 nM) it was 4.73; in the assay with U2932 parental (50 nM) it was 11.2; in the assay with U2932 parental (500 nM) it was 9.85.

Regarding `CO[C@H]1C[C@@H]2CC[C@@H](C)[C@@](O)(O2)C(=O)C(=O)N2CCCC[C@H]2C(=O)O[C@H]([C@H](C)C[C@@H]2CC[C@@H](OP(C)(C)=O)[C@H](OC)C2)CC(=O)[C@H](C)/C=C(\C)[C@@H](O)[C@@H](OC)C(=O)[C@H](C)C[C@H](C)/C=C/C=C/C=C/1C` [Ridaforolimus (Deforolimus, MK-8669)], the cell proliferation was 67.9 in assay [1] (50 nM); 64.3 in assay [1] (500 nM); 62.2 in assay [2] (50 nM); 58.5 in assay [2] (500 nM); 56.4 in the assay with U2932 parental (50 nM); 57.2 in the assay with U2932 parental (500 nM).

Consider `COc1ccc(-n2c(SCCCN3C(=O)c4cccc5cccc(c45)C3=O)nnc2-c2ccncc2)cc1`, for which the cell proliferation in assay [1] (50 nM) was found to be 106; in assay [1] (500 nM), 97.3; in assay [2] (50 nM) it was 104; in assay [2] (500 nM) it was 99.4; with U2932 parental (50 nM), 94.3; in the assay with U2932 parental (500 nM) it was 94.5.

Consider `Nc1ccn([C@@H]2O[C@H](CO)[C@@H](O)[C@@H]2O)c(=O)n1` [Cytarabine], for which the cell proliferation in assay [1] (50 nM) was found to be 93.7; in assay [1] (500 nM), 24; in assay [2] (50 nM) it was 93.6; in assay [2] (500 nM) it was 65.8; with U2932 parental (50 nM), 88.9; in the assay with U2932 parental (500 nM), 36.

As to `CC(C)Oc1ccc(C(=O)N[C@H](CNC(=O)CN(C)C)Cc2ccc(-c3cn4cccc([C@H](C)O)c4n3)cc2)cc1Cl`, the cell proliferation in assay [1] (50 nM) is 45.4; in assay [1] (500 nM), 15; in assay [2] (50 nM) it was 34.3; in assay [2] (500 nM), 14.4; in the assay with U2932 parental (50 nM), 47.6; in the assay on U2932 parental (500 nM) it was 14.6.

With `Cc1cc(NC(=O)c2cccc(NC(=O)/C=C/CN(C)C)c2)ccc1Nc1nccc(-c2cccnc2)n1`, the cell proliferation in assay [1] (50 nM) stood at 99.5; in assay [1] (500 nM), 106; in assay [2] (50 nM) it was 108; in assay [2] (500 nM), 116; in the assay on U2932 parental (50 nM) it was 96.8; in the assay on U2932 parental (500 nM) it was 103.

Turning to `O=C(O)CC[C@H]1CC[C@@](c2cc(F)ccc2F)(S(=O)(=O)c2ccc(Cl)cc2)CC1`, the cell proliferation was 102 in assay [1] (50 nM); 109 in assay [1] (500 nM); 105 in assay [2] (50 nM); 106 in assay [2] (500 nM); 93.5 with U2932 parental (50 nM); 93.2 in the assay on U2932 parental (500 nM).

As for `O=C(c1ccc(/C=C/c2n[nH]c3ccccc23)cc1)N1CCNCC1`, the cell proliferation in assay [1] (50 nM) worked out at 109; in assay [1] (500 nM) it was 91; in assay [2] (50 nM), 104; in assay [2] (500 nM), 82.4; in the assay on U2932 parental (50 nM), 95; with U2932 parental (500 nM) it was 72.2.

In the case of `Nc1nc(F)nc2c1ncn2[C@@H]1O[C@H](CO)[C@@H](O)[C@@H]1O` [Fludarabine], the cell proliferation in assay [1] (50 nM) amounted to 107; in assay [1] (500 nM), 97.8; in assay [2] (50 nM), 103; in assay [2] (500 nM) it was 96.4; with U2932 parental (50 nM), 103; in the assay on U2932 parental (500 nM) it was 97.3.

For `CO[C@@]12[C@H](COC(N)=O)C3=C(C(=O)C(C)=C(N)C3=O)N1C[C@@H]1N[C@@H]12` [Mitomycin C], the cell proliferation in assay [1] (50 nM) came out at 94.8; in assay [1] (500 nM) it was 13.8; in assay [2] (50 nM), 96.6; in assay [2] (500 nM), 26.4; with U2932 parental (50 nM), 91.3; in the assay on U2932 parental (500 nM) it was 35.8.

With `Cc1cccc(-c2[nH]c(CNc3ccccc3F)nc2-c2ccc3ncnn3c2)n1`, the cell proliferation worked out at 106 in assay [1] (50 nM); 102 in assay [1] (500 nM); 99.6 in assay [2] (50 nM); 106 in assay [2] (500 nM); 104 with U2932 parental (50 nM); 98.6 in the assay on U2932 parental (500 nM).
